Where “and” joins values, the source holds several entries; their conditions need not be identical. Identical values can stand only once. The whole screen tested about 34,000 compounds, of which about 290 (0.85%) showed an effect of 50% or more. The list comes from a sample in which strong results are over-represented; it also holds similar structures and randomly drawn compounds.
System: Plasmodium falciparum
Test: Plasmodium falciparum sporozoite viability assay
Type: functional, organism-based
Design: scale not given: in the data most compounds retested in dose-response had high values

Row | Structure (SMILES) | Percent Effect (10 mM as filed; unlikely as a test dose) | Percent Effect
1 | Cn1cnc(-c2nc(C(=O)NC3CC3)c3ccccn23)c1 | – | 10.82%
2 | CC(=O)NC1CCCN(C(=O)Nc2nnc(C(C)C)s2)C1 (configuration not stated) | 68.35% and 80.73% | –
3 | O=C(CCc1ccc2c(c1)OCO2)N1CCCC(n2cccn2)C1 (configuration not stated) | -3.407% and -9.243% and -9.365% | –
4 | O=C(CCc1ccccc1)N1CC(n2cncn2)C1 | – | 7.531%
5 | CC(CCc1ccccc1)N1CCC(C(=O)Nc2cnccn2)CC1 (configuration not stated) | – | -2.997%
6 | OCCN1CCN(Cc2coc(-c3cccc(Cl)c3)n2)CC1 | – | -3.989%
7 | Cl.NC[C@H]1CC[C@H](c2c(C(N)=O)sc3ccccc32)CC1 | – | -7.353%
8 | O=C(Cn1cnc2cc3c(cc21)OCCCO3)NCCc1ccccc1 | 3.571% and -13.25% and -3.678% | –
9 | CC(=O)Nc1cc(CCC2CCN(C(=O)c3ccccn3)CC2)ccn1 | 2.531% and -14.73% and -5.68% | –
10 | CC(C)(O)CN1CCN(C(=O)COCc2ccccc2Cl)CC1 | 71.26% and 47.5% and 53.2% | –
11 | O=C(c1ccc(C2CCCO2)s1)N1Cc2ccccc2C1 (configuration not stated) | -3.474% and -5.294% and -6.784% | –
12 | CCOCCCNC(=O)C1(C)CCC(=O)N1Cc1ccccc1F (configuration not stated) | – | -5.282%
13 | Cc1nc(CN2CCCC(NCc3nc4ccccc4s3)C2)no1 (configuration not stated) | – | 12.82%
14 | CCOc1ccccc1OC1CCN(Cc2ccn(C)c(=O)c2)CC1 | – | 8.133%
15 | Cc1cccc(NC(=O)c2cnc(C3CCCNC3)cn2)n1 (configuration not stated) | 4.473% and -18.26% and -18.86% | –
16 | CN(C)C(=O)CN1CC[C@]2(CN(CC3CC3)C[C@H]2c2ccccc2)C1=O.O=C(O)C(F)(F)F | – | 2.654%
17 | COc1ccc(-c2cc(C3CCCNC3)ccn2)cc1.Cl (configuration not stated) | – | 3.809%
18 | CNC(=O)C1CCN(Cc2nc(-c3ccc(SC)cc3)oc2C)C1 (configuration not stated) | -17.68% and 5.16% and 2.023% | –
19 | CSc1ccc(-c2nc(CN3CCC(NC(C)=O)CC3)c(C)o2)cc1 | 0.03712% and -0.9585% and 6.229% | –

Row | Structure (SMILES) | Percent Effect (10 mM as filed; unlikely as a test dose) | Percent Effect
20 | COCCN(C)c1ccc(NCc2cccnc2)nc1 | 21.13% and 22.11% | –
21 | CC(=O)N1N=C(c2cccs2)OC1C(=O)Nc1ccc(C)cc1 (configuration not stated) | – | -16.37%
22 | Cc1cc(C)n(CC2CN(Cc3ccccn3)CCO2)n1 (configuration not stated) | – | 1.241%
23 | Cc1cccc(Nc2cc(C3CCCN(CC(N)=O)C3)ccn2)n1.O=CO.O=CO (configuration not stated) | 98.38% and 92.39% and 79.92% | –
24 | CC(C)CN1C(=O)C[C@@H]2[C@@H]1CCN2Cc1cccc(C#N)c1.O=C(O)C(F)(F)F | – | 7.99%
25 | COCCNC(=O)Nc1cc2c(cc1SC)OCCO2 | 98.06% and 101.8% and 101.9% | –
26 | COCCC(=O)N1CCCN(Cc2nccn2C(C)C)CC1 | – | 9.219%
27 | COc1cc(F)c(NCc2nc3ccccc3n2C)cc1OC | 61.41% and 85.71% and 92.05% | –
28 | CCc1noc(CN(CC)Cc2cc3cc(C)ccc3[nH]c2=O)n1 | – | -10%
29 | CN(C)c1cc(C(=O)N2CCN(c3cc(C#N)ccn3)CC2)ccn1 | – | 0.09769%
30 | CSCCc1nc(C(C)C)nn1-c1ccncc1C | -19.09% and -18.73% | –
31 | Cl.Fc1ccccc1OCCc1cc(C2CNCCO2)n[nH]1 (configuration not stated) | – | -0.03121%
32 | COc1ccc(C(CO)NC(=O)Nc2cccc(C#N)c2)cc1 (configuration not stated) | 6.223% and 12.91% and -11.88% | –
33 | CN(C)C(=O)CN1CCC2(CC1)CN(S(C)(=O)=O)Cc1ccccc1O2 | – | -23.82%
34 | C[C@H]1C(=O)NC[C@H]2CN(Cc3cccc(F)c3)C[C@H]21.O=C(O)C(F)(F)F | – | -1.083%
35 | CC(C)c1n[nH]c(C(=O)NC(C)c2ccncc2)c1Br (configuration not stated) | 40.84% and 49.25% and 43.96% | –
36 | CO[C@H]1C[C@@H](O)C12CCN(C(=O)CCCOc1ccccc1)CC2 | 88.4% and 94.39% | –
37 | CN1CCCN(C(=O)NCc2cccnc2-n2cccn2)CC1 | – | -0.7887%
38 | Cn1ccnc1CN1CCN(CC(=O)NCc2cccs2)CC1 | – | 11.24%

Row | Structure (SMILES) | Percent Effect (10 mM as filed; unlikely as a test dose) | Percent Effect
39 | COc1c(CNCc2ccc3c(c2)OCCO3)c(C(C)C)nn1C | – | 14.99%
40 | C=Cn1ncc(CN2C[C@@H]3CCCN3C[C@H]2Cc2ccccc2)c1C | – | -1.399%
41 | c1csc(-c2noc(CN3CCc4cncnc4C3)n2)c1 | 24.87% and 17.34% and 36.23% | –
42 | CC(C)NC(=O)C1CN(C(=O)Nc2ccc(F)cc2)CC12CCOCC2 (configuration not stated) | – | -6.778%
43 | Nc1nc2c(c3c1C(=O)NC3=O)CCC2 | 75.96% and 84.59% | –
44 | c1ccc(OCCN2CCC(c3nnc(-c4cccnc4)o3)CC2)cc1 | – | -3.337%
45 | O=C(C1CCOCC1)N1CCc2ncc(CN3CCCCC3)n2CC1 | – | -3.866%
46 | O=C1[C@H]2CN(S(=O)(=O)C3CC3)C[C@H]2CN1CC1CC1 | – | 4.506%
47 | CN1CCC(CCc2ccnc(NC(=O)c3ccccn3)c2)CC1 | 67.18% and 85.05% and 49.69% | –
48 | O=C(CCc1ccsc1)Nc1ccnn1C1CCS(=O)(=O)C1 (configuration not stated) | – | -2.999%
49 | Cc1ccc(CNC(=O)NC(C)Cn2cccn2)cn1 (configuration not stated) | – | 11.6%
50 | CCCc1nc(CN2CCN(CC(O)c3ccccc3)CC2)no1 (configuration not stated) | -24.09% and -24.64% and -18.14% | –
51 | CC(C)(C(=O)N[C@@H]1CCC[C@@H](O)[C@@H]1O)c1cccc(F)c1 | – | 7.186%
52 | CC(O)CN1CCN(Cc2csc(-c3cnn(C)c3)n2)CC1 (configuration not stated) | – | 8.176%
53 | NC(=O)N1CCC2(CC1)CC(=O)N(CC1CCCO1)c1ccccc12 (configuration not stated) | – | 6.567%
54 | O=C(c1[nH]nc(C2CC2)c1Cl)N1CCCC1 | -32.9% and -32.97% | –
55 | COc1cccc(Nc2nc(C3CCNCC3)c3sc(C)c(C)n23)c1.Cl | 77.36% and 36.71% and 52.33% | –
56 | O[C@H]1CN(CCOc2ccc(F)cc2)CC[C@@]12CCCO2 | 66.45% and 84.39% and 80.81% | –
57 | O=C(Nc1cccnc1)[C@H]1C[C@H]2OCC[C@H]2N(C(=O)c2ccsc2)C1.O=C(O)C(F)(F)F | – | -9.732%
